MITF TRPM1 inh: reduces MITF-dependent TRPM1 promoter luciferase signal; inhibition, % at 12.5 µM; SK-MEL-5 TRPM1 promoter luciferase, 24 h; AID 488899; 0.83% of 330,000 active;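 active means mean inhibition across replicates of 60% or more, whatever share of single replicates reaches that level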
ABHD5-PLIN5 inh: ABHD5-PLIN5 protein interaction inhibition; Q00G26+Q8WTS1; inhibition, % at 4 µM; 0.78% of 360,000 active; Split G. princeps luciferase complementation, luminescence, 4 h;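 active means inhibition above the mean inhibition across every tested compound plus 3 SD, cut at about 22% in these data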;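 further: 0% = DMSO only wells and the 100% control is not disclosed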
Target sequence (Q00G26 whole entry, looked up): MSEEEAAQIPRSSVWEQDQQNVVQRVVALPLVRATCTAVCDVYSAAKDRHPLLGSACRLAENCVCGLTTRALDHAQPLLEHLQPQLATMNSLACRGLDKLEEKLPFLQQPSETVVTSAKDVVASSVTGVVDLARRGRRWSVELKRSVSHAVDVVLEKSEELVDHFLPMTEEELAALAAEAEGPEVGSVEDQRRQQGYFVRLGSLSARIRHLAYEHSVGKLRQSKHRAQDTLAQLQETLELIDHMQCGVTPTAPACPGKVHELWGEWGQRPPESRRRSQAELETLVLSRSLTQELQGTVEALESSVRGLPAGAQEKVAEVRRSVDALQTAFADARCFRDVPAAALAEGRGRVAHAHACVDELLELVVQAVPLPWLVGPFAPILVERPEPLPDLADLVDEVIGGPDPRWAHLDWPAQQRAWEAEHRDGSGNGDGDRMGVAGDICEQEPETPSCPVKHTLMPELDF
Target sequence (Q8WTS1 whole entry, looked up): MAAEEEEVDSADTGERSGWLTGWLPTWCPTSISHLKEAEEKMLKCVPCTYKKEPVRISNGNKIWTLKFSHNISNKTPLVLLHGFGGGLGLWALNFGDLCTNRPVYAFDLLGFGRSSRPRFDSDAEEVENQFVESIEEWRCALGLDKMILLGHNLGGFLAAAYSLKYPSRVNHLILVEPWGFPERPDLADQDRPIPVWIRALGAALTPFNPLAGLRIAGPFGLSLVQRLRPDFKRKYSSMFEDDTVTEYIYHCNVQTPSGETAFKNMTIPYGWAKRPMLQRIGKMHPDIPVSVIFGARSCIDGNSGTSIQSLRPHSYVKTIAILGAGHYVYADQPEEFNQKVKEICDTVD
HIF-2a inh: inhibitors of HIF-2a. AID 624352. 0.72% of 360,000 active. 786-0 RCC cells HIF-2a reporter, luciferase luminescence, overnight. inhibition, % at 18.8 µM;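 active means inhibition of the luminescence signal of 40% or more relative to plate controls, in a single-dose primary screen at 18.75 µM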
KKLEB cytotox: CF airway cell cytotoxicity counter-screen; KKLEB CF airway cells viability, ATPlite luminescence, overnight; active compounds read low; cells stimulated with P. aeruginosa culture filtrate; activity change (cytotoxicity), % at 5 µM; 0.36% of 360,000 active;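 active means corrected activity change at or below -50% at 5 µM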
Peg3 prom inh: inhibitors of Peg3 promoter; HeLa PEG-Prom luciferase reporter, luminescence, overnight; inhibition, % at 20 µM; 1.7% of 360,000 active;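 active means inhibition of at least 50% at 20 µM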
CF NFkB inh: inhibitors of cystic fibrosis induced NF-kB. KKLEB NF-kB-GFP reporter, PAF-induced, GFP fluorescence overnight. inhibition, % at 5 µM. 0.86% of 360,000 active;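 active means at least 50% inhibition at 5 µM, scaled per plate between neutral and stimulator controls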;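 further: PAF is a Pseudomonas aeruginosa culture filtrate used as stimulus; plate controls were PAF-stimulated DMSO wells for no effect and unstimulated DMSO wells for full effect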
* marks the source's active call; other numbers are inactive results; · = no result shown. Rows were chosen to be rich in hits. Some 3.1% of all compounds tested hit in one or more screens of this group.

SMILES | MITF TRPM1 inh | ABHD5-PLIN5 inh | HIF-2a inh | KKLEB cytotox | Peg3 prom inh | CF NFkB inh
Cc1[nH]n2c(=O)cc(-c3ccc([N+](=O)[O-])cc3)nc2c1-c1ccccc1 | -4 | -8 | 13 | -11 | 58* | 22
COc1cc2ccc(NC(C)=O)cc2cc1OC | · | 0 | -14 | -2 | -10 | 24
COc1cc(NC(=O)c2cccc3c(-c4cnn(C)c4)coc23)cc(OC)c1OC | · | 6 | -60 | -4 | 78* | -6
COC1=CC(=O)c2nc(Cl)ccc2C1=O | · | 18 | 90* | -91* | 107* | 83*
CCOC(=O)N1CC(C)N(CC(O)CN2CCOCC2)CC1C (centres undefined) | -2 | -3 | 2 | 0 | -3 | 10
Cc1cccc(NC(=O)C2CCN(S(=O)(=O)c3c(C)c(C)cc(C)c3C)CC2)n1 | 3 | 2 | 9 | 5 | 32 | -4
O=C(C=P(c1ccccc1)(c1ccccc1)c1ccccc1)c1ccccc1-c1ccccc1C(=O)C=P(c1ccccc1)(c1ccccc1)c1ccccc1 | 82* | 26* | 95* | -79* | 99* | 91*
OCC[C@@H]1C[C@H](O)[C@@H](O)[C@]2(OCc3ccc4ccccc4c32)O1 | · | -2 | 4 | -33 | -4 | 7
CCc1ccc2nc(N(CCCN(C)C)C(=O)c3ccc(S(=O)(=O)N(C)C4CCCCC4)cc3)sc2c1 | 96* | 20 | 26 | -25 | 79* | 20
Cc1ccc(-c2ccc(/C=N\NC(=O)c3cc4c(ccc5ccccc54)o3)o2)cc1[N+](=O)[O-] | 2 | 1 | 11 | -20 | 91* | -4
Cc1nn(CCCC(=O)NCCc2ccccc2)c(C)c1[N+](=O)[O-] | 5 | 0 | 7 | -6 | 11 | -2
CCCCCCCC[n+]1cccc2c3ccccc3ccc21 | 86* | 17 | -40 | -27 | 54* | 38
O=C(N/N=C/c1ccc(Cl)cc1Cl)c1ccncc1 | -13 | 1 | -11 | -2 | 3 | -28
CC1=NOC(=O)/C1=C\c1ccc(-c2ccc(Br)cc2C(=O)O)o1 | -7 | 7 | -1 | -6 | -1 | 6
Brc1ccc2[nH]c3c(c2c1)CCC3 | -3 | -3 | -17 | -2 | 14 | 3
Cn1c(=O)c2ccccc2n2c(CCl)nnc12 | 7 | 23* | 5 | 8 | 11 | -4
C=CCn1cc(-c2ccc(Cl)cc2)cc(C#N)c1=O | -7 | 9 | 6 | -16 | 10 | -3
O=C(C(=O)c1cc(Br)ccc1O)c1cc(Br)ccc1O | 13 | -6 | -35 | -28 | 21 | 60*
COc1ccc(-c2c(C#Cc3ccsc3)c3cc(-c4cccc5[nH]ccc45)ccc3n2C)cc1 | 7 | -1 | -3 | 1 | -4 | -6
O=C(O)CCCCCN1C(=O)/C(=C/c2cn(-c3ccccc3)nc2-c2cccs2)SC1=S | -3 | -3 | -11 | -9 | 4 | 68*
Cc1ccc(/C=C2\C(=O)NC(=O)N2C)o1 | 20 | 16 | -4 | 4 | -1 | 8
Cc1ccccc1Cn1c(=N)n(CC(=O)c2ccc([N+](=O)[O-])cc2)c2ccccc21 | 66* | -4 | 20 | -64* | 71* | 38
Brc1ccc(OCc2ccccc2)c(CNCc2ccncc2)c1 | 5 | 9 | 3 | -12 | 51* | 15
O=C(O)CSc1nnc(-c2ccc3c(c2)OCO3)o1 | -6 | 0 | 22 | 2 | 9 | 10
CC1CCCN(CCCNC(=O)c2cc3c(s2)-c2ccccc2OC3)C1 (centres undefined) | 30 | 13 | -9 | -10 | 75* | 10
COc1cccc2c1OCC(C(=O)O)C2 (centres undefined) | 6 | -1 | 10 | -9 | -18 | -3
COc1ccc(-c2cc(NC=O)c3ncc(-c4cccc(C(F)(F)F)c4)n3c2)cc1OC | · | -4 | -5 | -14 | 29 | 27
